High-throughput results from PubChem BioAssay.
This is a sample that favours compounds with a hit; in the whole collection about 1.2% have one here.
S1P2 ag = S1P2 receptor agonists, primary screen, cell-based | Sphingosine 1-phosphate receptor 2 (Homo sapiens), O95136 | S1P2-expressing cell line, agonist reporter read-out | activation, % at 4.5 µM | 97,000 tested, 0.46% active; in the data active = activation above about 16%;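 also: 0% = vehicle low control and 100% = maximal reference agonist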
Target sequence (O95136 whole entry, looked up): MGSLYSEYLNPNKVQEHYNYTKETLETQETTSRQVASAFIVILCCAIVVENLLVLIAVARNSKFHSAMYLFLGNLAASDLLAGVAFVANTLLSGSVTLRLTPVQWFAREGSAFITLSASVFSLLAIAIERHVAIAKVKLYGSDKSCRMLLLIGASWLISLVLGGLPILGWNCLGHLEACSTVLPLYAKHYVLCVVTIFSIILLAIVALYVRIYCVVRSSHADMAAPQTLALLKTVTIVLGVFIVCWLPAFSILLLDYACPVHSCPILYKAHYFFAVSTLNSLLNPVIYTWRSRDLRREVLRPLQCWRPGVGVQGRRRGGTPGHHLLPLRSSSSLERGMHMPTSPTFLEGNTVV
GALR2 agonist = GALR2 receptor agonists, primary screen, cell-based; Galanin receptor type 2 (Homo sapiens), O43603; AID 803, 2007; activation, % (concentration not given with the values); 140,000 tested, 0.48% active; GALR2-expressing cells, agonist activation read-out; in the data active = activation above about 5%, passing the limit was not always enough;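 also: 0% = vehicle buffer wells and 100% = reference agonist at full effect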
S1P2 antag = human S1P2 receptor antagonists, primary screen, cell-based; Sphingosine 1-phosphate receptor 2 (Homo sapiens), O95136; cell-based S1P2 antagonist assay, inhibition at 5 uM; inhibition, % at 5 µM; 97,000 tested, 0.21% active; in the data active = inhibition above about 45%;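 also: CRE beta-lactamase reporter cells expressing human S1P2 stimulated with S1P; 0% = agonist at EC80 alone and 100% = agonist plus reference antagonist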
GALR2 antag = GALR2 antagonists in receptor-expressing cells, primary screen; Galanin receptor type 2 (Homo sapiens), O43603; antagonist mode; inhibition, % at 4 µM; 140,000 tested, 0.39% active; AID 828, 2007; in the data active = inhibition above about 27%;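 also: cells stimulated with galanin 1-16 at roughly its EC80; 0% = agonist challenge control and 100% = basal control without agonist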
Active calls of the source: *; / = no result shown.

SMILES	S1P2 ag	GALR2 agonist	S1P2 antag	GALR2 antag
COCCN1C=C(C(=O)OC)C(c2ccc(OC)c(OC)c2)C(C(=O)OC)=C1	4	0	20	-16
COc1ccc(CNC(=O)c2c(N)n(CCCN3CCOCC3)c3nc4ccccc4nc23)cc1	39*	32*	-73	-35
CS(=O)c1nc(-c2ccc(Br)cc2)cc(-c2ccccc2)c1C#N (configuration not stated)	/	6.2*	/	57*
Cc1sc2nc(SCc3nc4ccccc4[nH]3)n(Cc3ccco3)c(=O)c2c1C	17*	-2	-32	8
COC(=O)[C@@H]1C[C@]2(OC(=O)c3ccccc3)C=CC(=O)C[C@@H]2N1C(=O)OCc1ccccc1	/	-1	/	28*
Cc1cc(NC(=O)NC2CCCN2S(=O)(=O)c2ccc(Cl)cc2)no1 (configuration not stated)	-7	-2	-5	13
COc1ccc(NC(=O)CSc2nnc(-c3ccccc3)n2N)cc1	-1	-1	-3	3
COCCn1c(=NC(C)=O)sc2cc([N+](=O)[O-])ccc21	/	6.2*	/	1
COc1cc(-c2nnc3sc(C4CCCCC4)nn23)cc(OC)c1OC	20*	2	-21	-9
[O-][N+]1=c2ccc(Nc3ccccc3)cc2=NC12CCCCC2	-11	-3	48*	12
Clc1ccc(Nc2nc3ccccc3n3nnnc23)cc1	1	-1	-9	-7
O=C(Nc1ccccn1)Nc1cccs1	133*	0	15	2
OCCSc1ncnc2c1oc1ccccc12	-2	-1	-2	-1
CCOC(=O)c1c(N2C(=O)C3C4C=CC(C4)C3C2=O)sc2c1CCC(C)C2 (configuration not stated)	/	-1	/	-2
Cc1nn(C)c(C)c1S(=O)(=O)N(CC(=O)NCc1cccs1)c1ccc(C(C)C)cc1	/	0	/	-8
COc1cc(-c2nnc(COC(=O)CSc3cc(C)c4ccccc4n3)o2)cc(OC)c1OC	0	-1	-17	4
Cc1nc2cc3nc(C(F)(F)F)[nH]c3cc2[nH]1	/	-1	/	14
COc1ccc(C2=Nn3c(nnc3-c3ccccc3OC)SC2)cc1OC	34*	3	-33	30*
CCc1nccn1S(=O)(=O)c1cc(C)c(OC)cc1C	16*	-3	-6	-3
CCCc1cc2c(cc1NC(=O)c1ccc(C)cc1)OCO2	-4	-3	-11	1
CCCCCCOC(=O)C(C#N)c1nc2ccccc2nc1N1CCOCC1 (configuration not stated)	-1	-1	66*	-2
CCCCOc1ccc(Cl)cc1CSc1nnc(C)n1N	-4	-2	-3	-4
Nc1c(-c2cccc(Cl)c2)cnn1-c1cccc(C(F)(F)F)c1	3	0	-4	-4
O=C(Cc1ccc(Br)cc1)N1CCN(c2ccccc2O)CC1	0	-2	-5	-5
O=C(Nc1ccc(N2CCOCC2)cc1)Nc1ccc2nc(-c3ccco3)c(-c3ccco3)nc2c1	0	0	-8	32*
SMILES	S1P2 ag	GALR2 agonist	S1P2 antag	GALR2 antag
COCCCn1c(SCc2nc3ccccc3c(=O)[nH]2)nc2ccccc2c1=O	23*	1	-32	-2
N#C/C(=C/c1cccs1)c1nc2ccccc2[nH]1	/	0	/	19
Cc1c(C(=O)OCC(=O)c2c(N)n(CC(C)C)c(=O)n(C)c2=O)oc2ccccc12	-5	-3	-7	11
CSc1cc(-c2ccc(Cl)cc2)c(C(=O)N2CCCC2)s1	-9	1	11	-4
CC(C)CCNc1nc(-c2ccco2)c2c(c1C#N)CCCC2	37*	10	-50	0
COc1ccc(C(=O)Nc2ccc(-c3ccc(NC(=O)c4ccc(OC)cc4)c(OC)c3)cc2OC)cc1	/	6.2*	/	-2
Cc1ccc(S(=O)(=O)CCC(=O)N2CCc3ccccc32)cc1	42*	-1	-8	-7
CCC(=O)N1CCN(c2ccc(NC(=O)c3cc4ccccc4o3)cc2Cl)CC1	-1	-1	51*	6
CCOc1ccc2cc(/C=C/C(=O)c3ccco3)c(Cl)nc2c1	-9	0	30	32*
CCOC(=O)c1[nH]c2c(c1C)C(=O)CC(c1ccc(OCC)c(OC)c1)C2 (configuration not stated)	-4	-1	-36	-7
C=CCNCCCCOc1ccc(Br)cc1C	/	-1	/	7
Cc1cc(C)n2nc[n+](C)c2n1	1	-1	7	3
O=c1oc2ccccc2cc1-c1ccc(O)cc1O	/	-1	/	5
COc1ccc(-c2nn(-c3ccccc3)cc2/C=N/NC(=O)c2ccc(Br)o2)cc1	-5	-1	47*	-1
CCC(c1nnnn1Cc1ccco1)N(CCN1CCOCC1)Cc1cc2cc(C)ccc2[nH]c1=O (configuration not stated)	-6	-3	20	-1
N#C/C(=C/c1ccc(N2CCOCC2)o1)c1ccc(Br)cc1	-13	-1	20	19
COc1ccc(S(=O)(=O)N2CCN(c3ccc4nnc(-c5ccc(F)cc5)n4n3)CC2)cc1	-7	1	48*	-4
Cc1ccc(S(=O)(=O)C(C#N)c2nc3ccccc3nc2N2CC(C)OC(C)C2)cc1C (configuration not stated)	-7	-1	1	0
C=CCn1c(=N)c(C(=O)NCCCOC)cc2c(=O)n3ccccc3nc21	30*	23*	-33	-3
O=C(COc1ccc([N+](=O)[O-])cc1)NN=C1CCCC1	-5	-2	19	8
CCOCCCn1c(SCC(=O)/C(C#N)=C(\C)N)nc2ccccc2c1=O	/	-1	/	-2
CC(C)(C)C1CCC(C(=O)OCC(=O)c2ccc[nH]2)CC1 (configuration not stated)	/	1	/	3
CCc1cc(=O)oc2cc(OCC(=O)O)c(Cl)cc12	21*	-1	-7	-6
CCCSc1nc2c(cnn2-c2ccccc2)c(=O)[nH]1	/	-1	/	8
Cc1noc2ncnc(Oc3ccccc3)c12	-6	-1	24	6
SMILES	S1P2 ag	GALR2 agonist	S1P2 antag	GALR2 antag
CN(C)c1ccc(/C=C/C(O)=C2/C(=O)N(C)C3(C)CC2c2ccccc2O3)cc1 (configuration not stated)	-2	4	69*	8
COc1ccc(CC(=O)Nc2cccc(-c3nnc(-c4cccc(C)c4)o3)c2)cc1OC	/	-1	/	28*
CCOc1ccc(N=c2oc3cc(O)ccc3cc2C(=O)NCC2CCCO2)cc1 (configuration not stated)	1	7	-14	0
CC(C)OP(=O)(OC(C)C)C(NC(=O)c1ccc(Br)cc1)c1ccccc1 (configuration not stated)	0	-2	-10	-2
O=C1OCCN1C(=O)[C@H]1[C@H](c2ccc(F)cc2)C(c2ccc(F)cc2)=NN1c1ccc(Br)cc1	/	6.7*	/	-2
CCOC(=O)CCc1c(C)c2ccc(O)cc2oc1=O	0	0	0	4
COc1ccc(C2Nc3ccccc3C(=O)N2c2ccc(F)cc2)cc1CSc1ccccn1 (configuration not stated)	/	6.4*	/	0
C=CCn1c(=N)c(C(=O)NCCCOC)cc2c(=O)n3cc(C)ccc3nc21	19*	16*	-38	-14
